The campaign covered roughly 53,000 sequences. About 3,700 (7%) were called active. This excerpt belongs to a sample that is enriched for actives. Unmarked numbers belong to inactive results.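 The calls were made as follows: active = gene knockdowns whose robust z-score for IL-1 alpha signal is at least 2 or at most -2, so actives lie on both sides; inactive = the rest.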
Test: Components of the Cytosolic LPS Sensing Pathway: Gene Identification via Genome-wide siRNA Screen;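 also: robust z of the log signal after scaling to non-targeting control siRNA wells of the plate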
Details: RAW264.7 macrophages, IL-1a HTRF, actives lie on both sides, screened at 100 nM (by protocol), cells primed 5 h with Pam3CSK4 first
How it was run: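 Read-out: IL-1a HTRF on supernatant, divided by plate negative-control median ×100, log-transformed and converted to robust z-score. Cells were RAW264.7 given 100 nM siRNA, Pam3CSK4-primed 5 hours, then LipidA-transfected 24 hour.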

In order of rising z-score:
1. GGGAGAGAUGUCAUUGCACTT against Eif4a3  -1.9
2. GCUUACCCUGACUCCAAUUTT against Dhx33  -1.76
3. GGUGGUAAUUUUUCUCAGATT against Agxt2  -1.74
4. GGUCUGUCUCCAGAUUGCUTT against Olfr56  -1.73
5. GGCAUGGAAUAUGAUGUUATT against Nlrp9b  -1.72
6. GCGUGAGAUACCAUAUUAUTT against Bank1  -1.47
7. GGGAGCAGUCUUCCCUCAUTT against Cox8a  -1.44
8. GCUGAAUGGAAGGAAGUUGTT against Wdr83os  -1.32
9. GGAAGUUCCACGUUAUUGUTT against Eif2b2  -1.3
10. GCUUCGGAAUCGGUUACCATT against Alg2  -1.28
11. GGUCAGCCAGACCAUUUCUTT against Edc3  -1.27
12. GGUGGAAGCACUCAAUAAGTT against Pik3cb  -1.24
13. GGUCUUGUGCAUAAAACAGTT against Ece2  -1.06
14. GCGAUUUCACACCAUCACATT against Rab10  -1.03
15. GCUCAAAAAACCGAAAUGATT against Cd274  -1.03
16. GGGUCAAUCAUGAAUGUUUTT against Pak4  -1.02
17. GCAUAUCCUAAACACUGUUTT against Pqlc3  -0.966
18. GGUGAUUUGAACUGUGAAATT against Tmem126a  -0.963
19. GGAAUUUGUGAAAAGAAGUTT against Aldh1a2  -0.923
20. CCAAGGUCUAAAAAAAUAGTT against Adamts19  -0.907
21. GGCCUUUCACAACAUAAAATT against Chil6  -0.808
22. GGCAAUCCAGGCAAUAUCATT against C1qa  -0.808
23. GGCGUAAACAUGGUGUGCATT against Taok3  -0.807
24. GGUUGUUUAUGCUUUCUCUTT against Arhgap32  -0.766
25. GAUGGUCAUCCUUCCUUUATT against Olfr341  -0.737
26. CCAUACAAGAGUGACAGUUTT against Olfr810  -0.736
27. GCGGCUACGUGUUUGACUATT against Csnk1g2  -0.735
28. GCAGAGAGGAUAACUGACCTT against Slc25a44  -0.723
29. GGAUCUUAUUAUUUGAUCCTT against Mettl15  -0.671
30. GGGACAUGUUUUGAUAAAGTT against Yy1  -0.591
31. GGUCAGGCUGAGGAAUUCATT against Cyp2s1  -0.562
32. GGUGAUAGUACUGUCAGCCTT against Olfr1225  -0.517
33. GCGCAUCUAUGAAAAAACATT against Cerk  -0.471
34. GGAAAAUCUUAGGAAGAUGTT against Elf4  -0.39
35. GGCCAGUGGAGGAAUAUGATT against 1300017J02Rik  -0.383
36. GGUAGAGAACCAUUUGCUGTT against Dtnbp1  -0.376
37. GGAAUACCACAUGCUUUUGTT against Ldah  -0.288
38. GGACAAACCUUGGAAGAUUTT against Ccdc166  -0.24
39. GGUCUGUAUGUCAUUUAUCTT against Ywhag  -0.208
40. GGAAACUGCAUUCAAGCCATT against Apod  -0.191
41. GCUUAGACGACUAGACCUGTT against Slit2  -0.186
42. GCACUUAGACUAUUCCAGGTT against Tph2  -0.118
43. GGGCUGACUAUUAUUUCAGTT against Cysltr2  -0.107
44. GCUCUAUAGUGACCAAUGUTT against Gcgr  -0.072
45. CCCUUACUUAGUCUCCACUTT against Olig1  -0.025
46. GCACAAGAAAUCGAAUAUGTT against Acr  -0.00119
47. CGAGGAGUGGUAUUUUUACTT against Slc34a1  0.0248
48. GGAGUCCUCUAAUGUAAAUTT against Elovl4  0.0471
49. GGUUAUCCUCAUUGAUCCGTT against Rpl15  0.0822
50. GCUCUCAUCAGACUUCGAGTT against Zfp202  0.0887
51. GGAAUUCCCAUUGGAAGAATT against Vmn1r232  0.0956
52. GCGACUGACCUUCAAACUGTT against Piwil4  0.193
53. GGUAAAUUCAACUGGAAGGTT against Lyar  0.194
54. GGACCACCGUGAUCAACAUTT against Ifitm2  0.215
55. GGGUUGUCCUGAACUUUAATT against Npr1  0.236
56. CCAGAUUAUCCGUUUAAACTT against Ube2e2  0.242
57. CCCUGGCCAAACAUAGUGGTT against Efcab12  0.278
58. GGUCUACCUAAAACUGGAGTT against Cbln4  0.337
59. GACCACCAGAAAGUUUCACTT against Lfng  0.339
60. CCGAUUUAACUGAAUUUGCTT against Acaa2  0.342
61. GGAACAAGAACAAGUUGAGTT against Spa17  0.389
62. CCUCUAGACCGAAUGAAAATT against Zfyve16  0.472
63. GGAUAUUAUGUCUUUGCUATT against Ints2  0.499
64. GGGAACUCAAAGAAGAGAGTT against Lysmd2  0.515
65. GGAAGUAGAUUAGAUGGUATT against Akt3  0.52
66. GCUAACCCUCGUUUAGAAGTT against Apol9b  0.529
67. CGGAAGAAUAAAAACCGGCTT against Meaf6  0.601
68. GGUGGUCUGAUCGUAGACATT against Lrrc61  0.672
69. CCAGCAAAUGAGAGGUCUGTT against Olfr1024  0.676
70. CGAUAAAAGAGAGAUGAUUTT against Rap1gds1  0.699
71. GGAGGUAACAACAACAGAATT against BC028528  0.7
72. GGCAUCUUGGAGGAUUUGCTT against Cyrib  0.719
73. CCAUGUGACAGCAUUGUUGTT against Axin1  0.754
74. GGUGCUUCUCUAAGAUAAUTT against Ddias  0.776
75. GCCUGAUAUCAACAUAGGATT against Pth2r  0.802
76. CCGCCGAUGAGUUUGUUAATT against Hsd17b3  1.2
77. GGACACUUUCCAAUGGUGATT against Npsr1  1.25
78. GGCCAACAAGGAAAACAUCTT against Bcas2  1.33
79. GGGACCAAGAAGGAUAACUTT against Flrt1  1.4
80. GGAAGGCCAUUUCAACUAATT against Olfr1367  1.54
81. AGAAAUGCCUCUUCAGUGATT against Olfr884  1.59
82. CCACGUGUCUUAGAAUUAATT against Gas1  1.67
83. GGAGGAGGCAGAAACAACATT against Tex46  1.87
84. GCUCACUUGUAGUGCUUUATT against Arf2  1.88
85. GGACAAGUCGAGUUUCAAGTT against Zfp503  1.98

In the case of CGCCAAUGUGAUUAAACUATT against Mak, the z-score is reported as 2.01 (active).
With GGACAUGUGUAAAUAAUCATT against En2 the z-score was 3.4 (active).
In the case of GGUGUUAUCAGAAUUCAGATT against Cars, the z-score is reported as 2.6 (active).
For GGAUGAUUUAUGGUUACUGTT against Vmn1r80, the z-score was 2.01 (active).
With GGAGAAAUGAAGAUUGUGGTT against Tmem218 the z-score was -2.31 (active).
For GGUGGCAAAGUGGUGAUCCTT against Fabp7, the z-score was 2.05 (active).
For GAUUUGAGACCCAGAUCAUTT against Gzmm, the z-score was 2.08 (active).
With CGAAGUGGUUUUAUGUACUTT against Cdkn2b the z-score was -2.39 (active).
In the case of CCAUCUUGGAGAUCCUGAUTT against Kat5, the z-score is reported as -2.46 (active).
In the case of “GGAACACACAAUUUUAUCATT against 4933436I01Rik”, the z-score is reported as -2.98 (active).
With CCCUAACUACUUCAUGAAUTT against Paip1 the z-score was -2.11 (active).
For GGAAAUCCAUUGUUUAAAGTT against Wt1, the z-score was 2.01 (active).
In the case of GGUGAAGUUACAGUCAAAUTT against Nolc1, the z-score is reported as 2.54 (active).
In the case of CCAUUCUUAGUUCACUAUATT against Rgcc, the z-score is reported as -2.55 (active).
For GGCAGGACACCAUAUGGUUTT against Tedc1, the z-score was -2.16 (active).
In the case of GGGUGAUGCCCUUGAAUCUTT against Twf2, the z-score is reported as 2.48 (active).
For GGAGCUCGAAAAAUUUCAATT against Igfl3, the z-score was 2.13 (active).
For GGCUGUAAAACUCUGGUUUTT against Vmn1r195, the z-score was 2.82 (active).
In the case of UAAAUGAGCUCGUAAUCUUTT against Olfr874, the z-score is reported as 3.23 (active).
For GCUCUGUCUUAAGAGACUATT against Smo, the z-score was 2.39 (active).
For GCUCUACCUUCGCUGGAAATT against Slc7a6, the z-score was 2.17 (active).
In the case of GCUGAAAGAUUUACUGCCCTT against Bhlhe41, the z-score is reported as 2.95 (active).
In the case of GGUAAUGCUGUGGAGUCUUTT against Wdr53, the z-score is reported as -2.59 (active).

Reference: PubChem BioAssay AID1508600 (Functional Genomics Laboratory (NCATS/FGL), 2020)
